Active and inactive are the calls of the source.
What was measured:
[1] = tested on: PRMT1 (protein arginine N-methyltransferase 1); assay: small molecules binding arginine methyltransferase PRMT1 – biochemical, small-molecule microarray, 635 nm fluorescence, primary screen (AID 1088); details: higher = more signal;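 further: binding of Prmt1 protein to compounds spotted on small-molecule microarray slides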
[2] = growth effects on S. cerevisiae YJM789 – YJM789 clinical isolate, OD600, 24 h, basal, primary screen (AID 1089); details: higher = more signal, called active from +8 up or from −8 down;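 further: growth of clinical yeast isolate S. cerevisiae YJM 789 seeded 1000 cells per well; test concentration not given here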
[3] = S. pombe growth modifiers, basal conditions – strain 972, OD600, 24 h, no modulator, primary screen (AID 1090);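 further: basal condition with compound alone and no growth modifier present; test concentration not given here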; details: S. pombe 972 growth, higher = more signal, called active from +8 up or from −8 down
[4] = budding yeast growth modifiers under rapamycin – strain BY4716, OD600, 96 h, primary screen (AID 1091); further: test concentration not given here; details: S. cerevisiae BY4716 + rapamycin, higher = more signal, called active from +8 up or from −8 down
[5] = target: Torsin-1A-interacting protein 2 (Homo sapiens) (UniProt Q8NFQ8); assay: small molecules binding lysate-expressed LULL1 – cell lysate, human LULL1 lysate, 635/667 nm fluorescence, primary screen (AID 1092); details: small-molecule microarray, hLULL1 lysate binding, 635 nm fluorescence; higher = more signal;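 further: probe is lysate of COS7 cells overexpressing human LULL1; score merges per-feature 667 nm fluorescence with signal-to-noise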
[6] = optical density change of DRC41 E. coli – strain DRC41, OD650, 24 h, E. coli filamentation project, primary screen (AID 1093);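 further: MC1000 strain lacking acrAB efflux and sulA so SOS filamentation is blocked; test concentration not given here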; details: E. coli DRC41 growth, higher = more signal, called active from +8 up or from −8 down
[7] = probe aLefty2 binding to arrayed compounds – biochemical, biotinylated probe, 635/667 nm fluorescence, primary screen (AID 1094); details: small-molecule microarray, higher = more signal;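 further: score merges spot fluorescence near 667 nm with spot signal-to-noise ratio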
[8] = tested on: Noggin (protein binding on small-molecule microarray); assay: small molecules binding Noggin protein – biochemical, 635/667 nm fluorescence, primary screen (AID 1095); details: 635 nm fluorescence, higher = more signal;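 further: score merges 667 nm feature fluorescence with signal to noise over triplicate slides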
[9] = target: Neurogenic locus notch homolog protein 3 (Homo sapiens) (UniProt Q9UM47); assay: small molecules binding NOTCH3 protein – biochemical, 635/667 nm fluorescence, primary screen (AID 1096); details: small-molecule microarray, 635 nm fluorescence, higher = more signal
[10] = probe aEGFR binding to arrayed compounds – biochemical, biotinylated probe, 635/667 nm fluorescence, primary screen (AID 1097); details: small-molecule microarray, higher = more signal;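 further: probe is a biotinylated anti-EGFR antibody binding compounds printed on slides; score combines fluorescence near 667 nm and signal to noise of each spot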

Neurogenic locus notch homolog protein 3 (Homo sapiens), sequence (Q9UM47 whole entry, looked up): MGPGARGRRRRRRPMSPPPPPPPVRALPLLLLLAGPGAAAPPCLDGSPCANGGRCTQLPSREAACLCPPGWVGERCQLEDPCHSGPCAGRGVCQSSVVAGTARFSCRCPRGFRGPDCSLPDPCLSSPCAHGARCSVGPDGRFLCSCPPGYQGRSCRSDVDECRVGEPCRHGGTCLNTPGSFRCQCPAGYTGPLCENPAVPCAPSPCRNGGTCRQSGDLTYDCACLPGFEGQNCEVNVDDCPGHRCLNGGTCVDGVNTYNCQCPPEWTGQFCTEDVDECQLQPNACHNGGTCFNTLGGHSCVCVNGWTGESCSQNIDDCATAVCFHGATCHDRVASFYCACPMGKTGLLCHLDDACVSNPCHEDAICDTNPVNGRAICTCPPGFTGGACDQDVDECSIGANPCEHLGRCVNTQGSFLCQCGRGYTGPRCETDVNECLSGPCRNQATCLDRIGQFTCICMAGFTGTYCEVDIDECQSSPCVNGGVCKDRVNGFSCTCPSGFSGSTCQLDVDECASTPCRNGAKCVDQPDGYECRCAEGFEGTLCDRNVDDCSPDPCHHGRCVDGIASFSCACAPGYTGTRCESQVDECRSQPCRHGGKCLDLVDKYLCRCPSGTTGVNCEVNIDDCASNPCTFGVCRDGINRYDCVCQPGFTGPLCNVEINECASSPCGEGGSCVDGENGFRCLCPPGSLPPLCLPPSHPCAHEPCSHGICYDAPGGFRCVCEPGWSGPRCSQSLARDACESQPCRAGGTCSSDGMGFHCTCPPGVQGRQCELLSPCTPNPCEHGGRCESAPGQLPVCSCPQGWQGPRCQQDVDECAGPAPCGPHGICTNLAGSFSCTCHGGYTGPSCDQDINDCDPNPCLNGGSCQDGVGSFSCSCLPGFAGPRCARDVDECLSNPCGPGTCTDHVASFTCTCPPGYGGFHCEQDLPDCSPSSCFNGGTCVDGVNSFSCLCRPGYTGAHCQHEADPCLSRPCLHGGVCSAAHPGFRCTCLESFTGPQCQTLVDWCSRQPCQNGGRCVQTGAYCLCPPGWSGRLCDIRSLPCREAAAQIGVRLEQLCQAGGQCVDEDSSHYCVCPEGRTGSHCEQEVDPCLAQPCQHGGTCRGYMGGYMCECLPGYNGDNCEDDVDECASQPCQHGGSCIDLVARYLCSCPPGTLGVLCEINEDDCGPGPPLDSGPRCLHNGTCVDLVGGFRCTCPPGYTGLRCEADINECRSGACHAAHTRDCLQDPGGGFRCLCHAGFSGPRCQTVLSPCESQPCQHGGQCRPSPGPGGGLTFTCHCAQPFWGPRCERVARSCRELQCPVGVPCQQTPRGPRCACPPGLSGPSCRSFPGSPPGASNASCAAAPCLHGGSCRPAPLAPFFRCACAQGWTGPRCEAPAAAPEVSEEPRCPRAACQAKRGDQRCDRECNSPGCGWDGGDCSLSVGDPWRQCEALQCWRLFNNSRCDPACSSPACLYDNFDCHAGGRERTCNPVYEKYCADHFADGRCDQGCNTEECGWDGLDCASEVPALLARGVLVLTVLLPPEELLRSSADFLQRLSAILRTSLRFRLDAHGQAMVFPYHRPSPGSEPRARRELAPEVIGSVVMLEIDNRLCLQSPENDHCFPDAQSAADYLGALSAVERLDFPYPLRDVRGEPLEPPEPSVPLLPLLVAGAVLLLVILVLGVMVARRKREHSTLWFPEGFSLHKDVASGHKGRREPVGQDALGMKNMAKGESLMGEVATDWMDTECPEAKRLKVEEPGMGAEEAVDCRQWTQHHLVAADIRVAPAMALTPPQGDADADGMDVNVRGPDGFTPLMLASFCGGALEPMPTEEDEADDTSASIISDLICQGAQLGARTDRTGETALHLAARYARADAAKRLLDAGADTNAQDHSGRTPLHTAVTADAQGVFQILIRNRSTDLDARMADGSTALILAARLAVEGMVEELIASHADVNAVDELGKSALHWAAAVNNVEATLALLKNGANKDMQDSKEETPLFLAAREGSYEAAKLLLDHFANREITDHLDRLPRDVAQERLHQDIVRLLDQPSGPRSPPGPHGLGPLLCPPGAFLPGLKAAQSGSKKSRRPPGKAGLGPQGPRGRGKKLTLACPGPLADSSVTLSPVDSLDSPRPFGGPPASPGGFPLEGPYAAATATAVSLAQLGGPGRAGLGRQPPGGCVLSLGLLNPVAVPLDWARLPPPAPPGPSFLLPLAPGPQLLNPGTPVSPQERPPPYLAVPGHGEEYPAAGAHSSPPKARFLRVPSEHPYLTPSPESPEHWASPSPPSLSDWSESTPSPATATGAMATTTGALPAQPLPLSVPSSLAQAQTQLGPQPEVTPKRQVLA
Torsin-1A-interacting protein 2 (Homo sapiens), sequence (Q8NFQ8 whole entry, looked up): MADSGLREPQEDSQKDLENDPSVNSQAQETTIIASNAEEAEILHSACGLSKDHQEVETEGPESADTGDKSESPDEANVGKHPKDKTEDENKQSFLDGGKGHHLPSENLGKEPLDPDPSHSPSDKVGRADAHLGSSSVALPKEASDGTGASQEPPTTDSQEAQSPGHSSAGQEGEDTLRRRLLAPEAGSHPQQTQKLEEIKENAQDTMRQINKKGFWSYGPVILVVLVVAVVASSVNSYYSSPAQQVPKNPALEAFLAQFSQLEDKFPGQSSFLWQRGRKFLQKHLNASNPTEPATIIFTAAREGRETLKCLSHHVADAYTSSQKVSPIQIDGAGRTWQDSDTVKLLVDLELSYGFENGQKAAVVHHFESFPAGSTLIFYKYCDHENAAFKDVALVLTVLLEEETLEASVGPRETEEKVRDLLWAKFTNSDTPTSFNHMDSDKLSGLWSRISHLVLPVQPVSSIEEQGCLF

| Compound | composite z-score [1] | z-score [2] | z-score [3] | z-score [4] | composite z-score [5] | z-score [6] | composite z-score [7] | composite z-score [8] | composite z-score [9] | composite z-score [10] |
| --- | --- | --- | --- | --- | --- | --- | --- | --- | --- | --- |
| C=CCC(OC(C)=O)[C@@H]1[C@@H](N(Cc2cc3ccccc3o2)C(=O)c2ccc(C)cc2)c2cc(OCCCO)ccc2N1C(=O)c1ccc2ccccc2n1 (stereo not given in full) | 0.207 | -0.0537 (inactive) | -0.518 (inactive) | -0.391 (inactive) | 0.285 | 2.74 (inactive) | -0.168 | 0.11 | 0.197 | -0.129 |
| C=C[C@H](OC)[C@@H](OC(=O)Nc1ccc(SC)cc1)c1ccc(O)c(F)c1 | 1.22 | -1.83 (inactive) | -1.68 (inactive) | 0.887 (inactive) | 2.96 | 1.48 (inactive) | -0.0174 | -0.0413 | 0.134 | -0.12 |
| CCCC=C(CCC)[C@@H](NS(=O)(=O)c1cccc(C(F)(F)F)c1)c1ccc(C(=O)OC)cc1 | 0.133 | 0.483 (inactive) | 0.441 (inactive) | -0.182 (inactive) | 0.468 | -0.228 (inactive) | 1.06 | 1.3 | 0.0083 | 0.912 |
| CO[C@@H]1COC(=O)[C@@H]2CCCN2C(=O)CC=C[C@@H](C)[C@H](OC)COC(=O)[C@@H]2CCCN2C(=O)CC=C[C@H]1C | 1.11 | -0.0171 (inactive) | -1.05 (inactive) | -0.258 (inactive) | -0.522 | 1.1 (inactive) | -0.166 | 1.14 | -0.325 | -0.0332 |
| COC(=O)C1=CC(c2ccc(CO)cc2)=CC(c2cccs2)N(Cc2cccc(OC(F)(F)F)c2)C=C1C(=O)OC (stereo not given) | 1.27 | -0.107 (inactive) | -1.75 (inactive) | 0.434 (inactive) | 3.31 | 0.241 (inactive) | 0.006 | -0.0249 | 1.13 | -0.0187 |
| CCOC(=O)C[C@H]1[C@H](OC(=O)Cc2ccc3c(c2)OCO3)[C@@H](NC(=O)CC(C)C)c2cc(OCCCO)ccc2N1C(=O)c1ccccc1 | 0.53 | -0.211 (inactive) | -1.36 (inactive) | -0.66 (inactive) | 0.836 | 1.6 (inactive) | -0.0127 | 0.542 | 0.417 | 0.0253 |
| C[C@@H]1C=CCC(=O)OC[C@H]2O[C@@H](C=C[C@@H]2O)[C@H](C)C=CCC(=O)OC[C@H]2O[C@H]1C=C[C@@H]2O | 1.06 | -2.14 (inactive) | -2.87 (inactive) | -1.09 (inactive) | -0.552 | 0.332 (inactive) | -0.0196 | 1.37 | 1 | 0.0779 |

Source: PubChem BioAssay
